Screening results as filed in PubChem.
PLCb3 inh: human PLC-beta3 inhibitors, primary screen, biochemical, fluorescence; Purified PLC-beta3, fluorogenic substrate; inhibition, % at 12.2 µM; 370,000 compounds, 0.18% hits; AID 720704, 2013; in the data active = inhibition above about 11%;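 also: 0% = median of compound wells on plate and 100% = full blocker control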
ADAM10 inh: human ADAM10 inhibitors, primary screen, biochemical, QFRET, HTS; 370,000 compounds, 0.62% hits; recombinant ADAM10, EDANS/DABCYL FRET peptide cleavage, 3 h; AID 720582, 2013; inhibition, % at 7 µM; Disintegrin and metalloproteinase domain-containing protein 10 (Homo sapiens), O14672;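 active = inhibition above a per-campaign cutoff equal to the mean of compounds falling between control-based bounds plus 3 SD, cut at about 20% in these data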;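 also: 0% = DMSO wells while the 100% control is not disclosed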
PLCg1 inh: PLC-gamma1 enzyme inhibitors, primary screen, biochemical, fluorescence, purified enzyme. fluorogenic substrate. 370,000 compounds, 0.84% hits. 1-phosphatidylinositol 4,5-bisphosphate phosphodiesterase gamma-1 (Homo sapiens), P19174. AID 720700, 2013. inhibition, % at 12.2 µM; in the data active = inhibition above about 9.5%
KLK7 zymogen act: proKLK7 zymogen activators, primary screen, biochemical, fluorescence intensity; Kallikrein-7 (Homo sapiens), P49862; purified proKLK7, EDANS-DABCYL substrate fluorescence; 100% is mature enzyme control, 0% vehicle; activation, % at 7 µM; 370,000 compounds, 0.9% hits;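 active = activation above the mean of all tested compounds plus 3 SD, computed per campaign excluding outliers beyond control limits, cut at about 13% in these data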
Target sequence (P49862 whole entry, looked up): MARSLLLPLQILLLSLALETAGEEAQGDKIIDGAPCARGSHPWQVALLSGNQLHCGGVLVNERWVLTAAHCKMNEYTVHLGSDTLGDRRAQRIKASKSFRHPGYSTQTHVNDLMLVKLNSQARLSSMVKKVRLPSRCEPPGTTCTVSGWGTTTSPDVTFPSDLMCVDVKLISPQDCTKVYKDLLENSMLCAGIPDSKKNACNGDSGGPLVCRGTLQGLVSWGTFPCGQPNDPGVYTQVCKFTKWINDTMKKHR
ADAM17 inh: ADAM17 inhibitors, primary screen, biochemical, QFRET | recombinant ADAM17, EDANS/DABCYL FRET peptide cleavage | inhibition, % at 6.95 µM | 370,000 compounds, 0.83% hits | AID 720648, 2013;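 active = inhibition above the mean of compounds lying between control limits plus 3 SD, set per campaign, cut at about 8.5% in these data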;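 also: 0% = DMSO-only wells as the low control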
ADAM10 counter: ADAM10 inhibitors, counter-screen for ADAM17 exosite inhibitor project, biochemical, FRET, human ADAM10; shares compounds with ADAM17 inh; recombinant ADAM10, EDANS/DABCYL FRET peptide cleavage, 3 h; inhibition, % at 6.95 µM; 2,900 compounds, 47% hits;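 active = mean inhibition over the triplicate runs exceeds the activity threshold set in the earlier primary screen, cut at about 20% in these data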;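 also: 0% = DMSO wells and 100% = marimastat wells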
ADAM17 confirm: ADAM17 inhibitors, hit retest, confirmation, biochemical, QFRET peptide cleavage; inhibition, % at 6.95 µM; shares compounds with ADAM17 inh; 2,900 compounds, 65% hits; recombinant ADAM17, EDANS/DABCYL QFRET peptide cleavage; AID 743257, 2014;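 active = mean inhibition across replicates above the hit cutoff set in the primary screen, cut at about 8.5% in these data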;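 also: 0% = DMSO wells and 100% = marimastat wells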
* marks the source's active call; other numbers are inactive results; nt = no result shown. The list is not random: actives were taken first. Their share in the collection is about 2.9%.

SMILES	PLCb3 inh	ADAM10 inh	PLCg1 inh	KLK7 zymogen act	ADAM17 inh	ADAM10 counter	ADAM17 confirm
Cc1ccc(N(C)S(=O)(=O)c2c[nH]c3ccc([N+](=O)[O-])cc23)cc1	-9	6	1	0	5	nt	nt
CCSc1ccc([C@@H]2[C@H]3C(=O)N(C)C(=O)[C@H]3[C@]3(C(=O)OC)CCCCN23)cc1OC	3	3	3	0	11*	26*	13*
COCCCN1C(=O)[C@H](CC(=O)N2CCC(c3ccccc3)CC2)[C@]2(C(=O)OC)CCCCC=C12	5	5	8	1	4	nt	nt
CCN(Cc1ccc(Br)s1)C(=O)CSc1nnc(C2CC2)n1C1CC1	-2	-25	0	0	-6	nt	nt
CCN(Cc1ccccc1)C(c1ccccn1)c1nnnn1C1CCCCC1 (stereo not drawn)	3	4	0	0	-2	nt	nt
CN(C)c1ccc(C(CNS(=O)(=O)c2ccc3ccccc3c2)c2c[nH]c3ccccc23)cc1 (stereo not drawn)	-11	19	-9	-5	9.1*	26*	20*
Cc1ccc(S(=O)(=O)Nc2nc(C)c(NC(=O)OCCCl)s2)cc1	3	0	3	-1	8.9*	3	6
O=C(Nc1ccccc1)OC1CC2CC1[C@H]1CCCCN1[C@H]2Cc1ccccc1 (stereo partly drawn)	0	-4	0	0	1	nt	nt
Cc1[nH]nc2c1C(c1ccccc1)N(c1ccccc1)C2=O (stereo not drawn)	-1	-7	2	0	-2	nt	nt
COc1ccc(C2CC(=O)c3c(O)cc(O)cc3O2)c(CC=C(C)C)c1OC (stereo not drawn)	0	17	-1	2	14*	25*	14*
COc1cccc(OC)c1C(=O)Nc1ccc2c(c1)CCCN2S(=O)(=O)c1ccc(C)cc1	-5	14	-3	0	2	nt	nt
CN(CC(=O)Nc1ccc(Cl)c(C(F)(F)F)c1)C(=O)c1cccnc1Sc1ccccc1	-5	8	3	0	12*	27*	9.7*
CC1CCCC(C)N1CCCNC(=O)CN1C(=O)COc2ccc(S(=O)(=O)N3CCOCC3)cc21 (stereo not drawn)	-2	-4	1	0	0	nt	nt
COc1ccc(S(=O)(=O)Nc2ccc3c(c2)CC(=O)N([C@@H](C)CO)C[C@@H](C)[C@@H](CN(C)Cc2ccccc2)O3)cc1	6	18	8	0	11*	13	6
CC(CCc1ccc(O)cc1)NCCC(c1ccccc1)c1ccccc1 (stereo not drawn)	-6	5	2	0	-3	nt	nt
O=[N+]([O-])c1ccc(C2=NN(CCO)C(=Nc3ccc(OC(F)(F)F)cc3)SC2)cc1	-2	12	0	0	12*	32*	18*
CN1C(=O)c2cc(NS(=O)(=O)c3cccc(F)c3)ccc2OC[C@@H]2O[C@H](CC(=O)O)CC[C@H]21	4	-1	1	0	1	nt	nt
COc1cccc(NC(=O)c2csc3c2CCCC3)c1	5	10	9	-1	13*	10	9
O=C(NCC(F)(F)F)C1C(=O)Nc2ccccc2C(=O)N1C1CCCC1 (stereo not drawn)	0	-6	-1	0	-4	nt	nt
CCC1C(=NO)C(CC)C(c2ccccc2)NC1c1ccccc1 (stereo not drawn)	-23	16	6	-1	17*	15	10*
CN(Cc1ccccc1)C(c1ccnc2ccccc12)c1nnnn1-c1ccc2c(c1)OCCO2 (stereo not drawn)	-2	3	0	0	3	nt	nt
